Drawing on paper PMC11006913, this text covers binding signal for twelve sequences.

Experiment in all cases: PBM; 200 nM protein, PBS
Common to all, as to conditions: dsDNA, one strand shown

In assay [1] the target is HOXA4 (Homo sapiens, UniProt Q00056 201-287, W262R).
The target in assay [2] is HOXA4 (Homo sapiens, UniProt Q00056 201-287).
In assay [3] the target is HOXC9 (Homo sapiens, UniProt P31274 178-260, K195R).
The target in assay [4] is PRRX1 (Homo sapiens, UniProt P54821 80-166, F113S).
In assay [5] the target is HOXC9 (Homo sapiens, UniProt P31274 178-260).
Assay [6] concerns the target HOXC9 (Homo sapiens, UniProt P31274 178-260, R193K).
Assay [7] has as its target PRRX1 (Homo sapiens, UniProt P54821 80-166).
The target in assay [8] is HOXC10 (Homo sapiens, UniProt Q9NYD6 254-340).
For assay [9], the target named is HOXD13 (Homo sapiens, UniProt P35453 263-343, T313R).
Assay [10] concerns the target HOXD13 (Homo sapiens, UniProt P35453 263-343).
The target in assay [11] is HOXC10 (Homo sapiens, UniProt Q9NYD6 254-340, K271E).
Assay [12] deals with HOXD13 (Homo sapiens, UniProt P35453 263-343, T313A).
Assay [13] addresses HOXC9 (Homo sapiens, UniProt P31274 178-260, R222W).
Assay [14] has as its target HOXA2 (Homo sapiens, UniProt O43364 129-215, R185T).
Assay [15] concerns the target HOXA2 (Homo sapiens, UniProt O43364 129-215, R185K).
Assay [16] has as its target HOXA2 (Homo sapiens, UniProt O43364 129-215, Y150S).
The target in assay [17] is HOXA2 (Homo sapiens, UniProt O43364 129-215).
Assay [18] deals with HOXA4 (Homo sapiens, UniProt Q00056 201-287, W262F).
For assay [19], the target named is VAX1 (Homo sapiens, UniProt Q5SQQ9 86-172).
The target in assay [20] is VAX1 (Homo sapiens, UniProt Q5SQQ9 86-172, T142I).
Assay [21] deals with VAX1 (Homo sapiens, UniProt Q5SQQ9 86-172, K157R).
For assay [22], the target named is MSX2 (Homo sapiens, UniProt P35548 130-214, R199I).
Assay [23] addresses ALX3 (Homo sapiens, UniProt O95076 139-225, N203Q).
Assay [24] concerns the target MSX2 (Homo sapiens, UniProt P35548 130-214).
Assay [25] addresses ALX3 (Homo sapiens, UniProt O95076 139-225).
For assay [26], the target named is ALX3 (Homo sapiens, UniProt O95076 139-225, L168Q).
The target in assay [27] is ALX3 (Homo sapiens, UniProt O95076 139-225, L168V).
The target of assay [28] is MSX2 (Homo sapiens, UniProt P35548 130-214, F161Y).
In assay [29] the target is ALX3 (Homo sapiens, UniProt O95076 139-225, N203S).
Assay [30] has as its target HOXA7 (Homo sapiens, UniProt P31268 116-202).
Assay [31] concerns the target HOXA7 (Homo sapiens, UniProt P31268 116-202, W177C).
Assay [32] has as its target NKX3-2 (Homo sapiens, UniProt P78367 192-278, P234S).
In assay [33] the target is NKX3-2 (Homo sapiens, UniProt P78367 192-278).
Chain of NKX3-2 (Homo sapiens, UniProt P78367 192-278) (P78367 192-278): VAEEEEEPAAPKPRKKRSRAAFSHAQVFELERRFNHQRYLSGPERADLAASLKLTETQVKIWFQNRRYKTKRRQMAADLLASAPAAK

Chain of HOXA4 (Homo sapiens, UniProt Q00056 201-287) (Q00056 201-287): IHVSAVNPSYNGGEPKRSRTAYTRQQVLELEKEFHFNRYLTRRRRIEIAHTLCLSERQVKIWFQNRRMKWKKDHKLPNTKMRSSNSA
Chain of HOXC9 (Homo sapiens, UniProt P31274 178-260, K195R) (P31274 178-260 K195R): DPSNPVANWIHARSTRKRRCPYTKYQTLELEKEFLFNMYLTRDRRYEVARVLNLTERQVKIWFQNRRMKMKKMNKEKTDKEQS
Chain of HOXA4 (Homo sapiens, UniProt Q00056 201-287, W262F) (Q00056 201-287 W262F): as the sequence (Q00056 201-287) above, with W62F counted along it
Chain of HOXC9 (Homo sapiens, UniProt P31274 178-260, R193K) (P31274 178-260 R193K): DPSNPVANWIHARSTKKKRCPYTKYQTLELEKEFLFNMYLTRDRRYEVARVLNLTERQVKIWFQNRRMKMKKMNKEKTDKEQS
Chain of HOXC10 (Homo sapiens, UniProt Q9NYD6 254-340, K271E) (Q9NYD6 254-340 K271E): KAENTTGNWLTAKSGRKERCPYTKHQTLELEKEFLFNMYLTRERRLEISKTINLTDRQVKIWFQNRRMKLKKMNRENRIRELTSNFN
Chain of HOXC10 (Homo sapiens, UniProt Q9NYD6 254-340) (Q9NYD6 254-340): as the sequence (Q9NYD6 254-340 K271E) above, with E18K counted along it
Chain of HOXC9 (Homo sapiens, UniProt P31274 178-260) (P31274 178-260): as the sequence (P31274 178-260 R193K) above, with K16R counted along it
Chain of HOXA4 (Homo sapiens, UniProt Q00056 201-287, W262R) (Q00056 201-287 W262R): as the sequence (Q00056 201-287) above, with W62R counted along it
Chain of HOXC9 (Homo sapiens, UniProt P31274 178-260, R222W) (P31274 178-260 R222W): as the sequence (P31274 178-260 R193K) above, with K16R, R45W counted along it
Chain of MSX2 (Homo sapiens, UniProt P35548 130-214, R199I) (P35548 130-214 R199I): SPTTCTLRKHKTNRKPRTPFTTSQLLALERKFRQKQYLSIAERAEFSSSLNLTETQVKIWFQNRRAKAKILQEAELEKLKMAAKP
Chain of VAX1 (Homo sapiens, UniProt Q5SQQ9 86-172) (Q5SQQ9 86-172): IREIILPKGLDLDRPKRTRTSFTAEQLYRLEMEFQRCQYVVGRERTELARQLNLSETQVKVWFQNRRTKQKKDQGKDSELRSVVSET
Chain of ALX3 (Homo sapiens, UniProt O95076 139-225, L168V) (O95076 139-225 L168V): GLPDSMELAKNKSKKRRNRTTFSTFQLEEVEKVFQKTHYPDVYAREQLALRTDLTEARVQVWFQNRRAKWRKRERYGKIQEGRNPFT
Chain of VAX1 (Homo sapiens, UniProt Q5SQQ9 86-172, K157R) (Q5SQQ9 86-172 K157R): as the sequence (Q5SQQ9 86-172) above, with K72R counted along it
Chain of PRRX1 (Homo sapiens, UniProt P54821 80-166, F113S) (P54821 80-166 F113S): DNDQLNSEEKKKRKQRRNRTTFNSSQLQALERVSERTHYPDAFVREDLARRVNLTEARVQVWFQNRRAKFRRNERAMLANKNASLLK
Chain of ALX3 (Homo sapiens, UniProt O95076 139-225) (O95076 139-225): as the sequence (O95076 139-225 L168V) above, with V30L counted along it
Chain of HOXA2 (Homo sapiens, UniProt O43364 129-215, R185K) (O43364 129-215 R185K): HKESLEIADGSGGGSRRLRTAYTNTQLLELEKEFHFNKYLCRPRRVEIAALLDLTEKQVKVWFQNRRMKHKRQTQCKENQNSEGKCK
Chain of HOXA2 (Homo sapiens, UniProt O43364 129-215) (O43364 129-215): as the sequence (O43364 129-215 R185K) above, with K57R counted along it
Chain of HOXA2 (Homo sapiens, UniProt O43364 129-215, Y150S) (O43364 129-215 Y150S): as the sequence (O43364 129-215 R185K) above, with Y22S, K57R counted along it
Chain of HOXD13 (Homo sapiens, UniProt P35453 263-343) (P35453 263-343): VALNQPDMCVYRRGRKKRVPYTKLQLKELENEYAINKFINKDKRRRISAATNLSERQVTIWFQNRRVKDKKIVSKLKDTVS
Chain of ALX3 (Homo sapiens, UniProt O95076 139-225, N203Q) (O95076 139-225 N203Q): as the sequence (O95076 139-225 L168V) above, with V30L, N65Q counted along it
Chain of HOXA7 (Homo sapiens, UniProt P31268 116-202, W177C) (P31268 116-202 W177C): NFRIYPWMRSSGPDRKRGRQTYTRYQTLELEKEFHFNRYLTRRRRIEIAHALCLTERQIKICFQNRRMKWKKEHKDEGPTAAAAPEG
Chain of HOXD13 (Homo sapiens, UniProt P35453 263-343, T313A) (P35453 263-343 T313A): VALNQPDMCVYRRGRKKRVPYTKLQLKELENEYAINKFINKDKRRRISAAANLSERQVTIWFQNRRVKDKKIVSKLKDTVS
Chain of ALX3 (Homo sapiens, UniProt O95076 139-225, L168Q) (O95076 139-225 L168Q): as the sequence (O95076 139-225 L168V) above, with V30Q counted along it
Chain of ALX3 (Homo sapiens, UniProt O95076 139-225, N203S) (O95076 139-225 N203S): as the sequence (O95076 139-225 L168V) above, with V30L, N65S counted along it
Chain of HOXA7 (Homo sapiens, UniProt P31268 116-202) (P31268 116-202): as the sequence (P31268 116-202 W177C) above, with C62W counted along it
Chain of HOXA2 (Homo sapiens, UniProt O43364 129-215, R185T) (O43364 129-215 R185T): as the sequence (O43364 129-215 R185K) above, with K57T counted along it
Chain of MSX2 (Homo sapiens, UniProt P35548 130-214, F161Y) (P35548 130-214 F161Y): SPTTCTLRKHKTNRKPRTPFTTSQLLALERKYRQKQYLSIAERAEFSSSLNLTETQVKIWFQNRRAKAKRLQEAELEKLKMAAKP
Chain of VAX1 (Homo sapiens, UniProt Q5SQQ9 86-172, T142I) (Q5SQQ9 86-172 T142I): as the sequence (Q5SQQ9 86-172) above, with T57I counted along it
Chain of PRRX1 (Homo sapiens, UniProt P54821 80-166) (P54821 80-166): as the sequence (P54821 80-166 F113S) above, with S34F counted along it
Chain of HOXD13 (Homo sapiens, UniProt P35453 263-343, T313R) (P35453 263-343 T313R): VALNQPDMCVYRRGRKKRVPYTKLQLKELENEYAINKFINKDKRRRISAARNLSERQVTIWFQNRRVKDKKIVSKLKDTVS
Chain of NKX3-2 (Homo sapiens, UniProt P78367 192-278, P234S) (P78367 192-278 P234S): as the sequence (P78367 192-278) above, with P43S counted along it
Chain of MSX2 (Homo sapiens, UniProt P35548 130-214) (P35548 130-214): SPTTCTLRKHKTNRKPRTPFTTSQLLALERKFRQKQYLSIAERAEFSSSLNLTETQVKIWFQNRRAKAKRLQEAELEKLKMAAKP

Consider CTAATCTA, for which the binding signal was 10.3 upbm affinity estimate (log intensity, higher = more binding, comparable within an allelic series) in assay [1] and 12 upbm affinity estimate (log intensity, higher = more binding, comparable within an allelic series) in assay [2].
Consider ATATTGAC, for which the binding signal in [3] is 11.1 upbm affinity estimate (log intensity, higher = more binding, comparable within an allelic series); in assay [4] it was 10.1 upbm affinity estimate (log intensity, higher = more binding, comparable within an allelic series); in assay [5], 11.1 upbm affinity estimate (log intensity, higher = more binding, comparable within an allelic series); in assay [6] it was 11.1 upbm affinity estimate (log intensity, higher = more binding, comparable within an allelic series); in assay [7], 11.4 upbm affinity estimate (log intensity, higher = more binding, comparable within an allelic series).
Regarding ATTTACGA, the binding signal in assay [3] was 12.4 upbm affinity estimate (log intensity, higher = more binding, comparable within an allelic series); in assay [8] it was 12.3 upbm affinity estimate (log intensity, higher = more binding, comparable within an allelic series); in [5], 12.6 upbm affinity estimate (log intensity, higher = more binding, comparable within an allelic series); in [9] it was 10.9 upbm affinity estimate (log intensity, higher = more binding, comparable within an allelic series); in [6], 12.4 upbm affinity estimate (log intensity, higher = more binding, comparable within an allelic series); in assay [10] it was 12 upbm affinity estimate (log intensity, higher = more binding, comparable within an allelic series). In addition, the binding signal is 11.8 upbm affinity estimate (log intensity, higher = more binding, comparable within an allelic series) in assay [11]; 11.8 upbm affinity estimate (log intensity, higher = more binding, comparable within an allelic series) in [12]; 10.9 upbm affinity estimate (log intensity, higher = more binding, comparable within an allelic series) in assay [13].
Regarding CCAGTCGG, the binding signal was 9.76 upbm affinity estimate (log intensity, higher = more binding, comparable within an allelic series) in assay [3]; 10.1 upbm affinity estimate (log intensity, higher = more binding, comparable within an allelic series) in assay [8]; 7.11 upbm affinity estimate (log intensity, higher = more binding, comparable within an allelic series) in assay [14]; 9.93 upbm affinity estimate (log intensity, higher = more binding, comparable within an allelic series) in assay [5]; 9.79 upbm affinity estimate (log intensity, higher = more binding, comparable within an allelic series) in [6]; 10.4 upbm affinity estimate (log intensity, higher = more binding, comparable within an allelic series) in assay [15]. In addition, the binding signal is 10 upbm affinity estimate (log intensity, higher = more binding, comparable within an allelic series) in assay [11]; 9.69 upbm affinity estimate (log intensity, higher = more binding, comparable within an allelic series) in [13]; 10.4 upbm affinity estimate (log intensity, higher = more binding, comparable within an allelic series) in assay [16]; 7.25 upbm affinity estimate (log intensity, higher = more binding, comparable within an allelic series) in assay [17].
Consider AAGATTAC, for which the binding signal in [1] was 10.2 upbm affinity estimate (log intensity, higher = more binding, comparable within an allelic series); in [2], 11.1 upbm affinity estimate (log intensity, higher = more binding, comparable within an allelic series); in assay [18], 10.4 upbm affinity estimate (log intensity, higher = more binding, comparable within an allelic series).
In the case of CATTTGGG, the binding signal is 10.1 upbm affinity estimate (log intensity, higher = more binding, comparable within an allelic series) in assay [1]; 11.3 upbm affinity estimate (log intensity, higher = more binding, comparable within an allelic series) in [2]; 10.3 upbm affinity estimate (log intensity, higher = more binding, comparable within an allelic series) in assay [18].
For AATCACTG, the binding signal in assay [1] was 10.3 upbm affinity estimate (log intensity, higher = more binding, comparable within an allelic series); in assay [2], 11.3 upbm affinity estimate (log intensity, higher = more binding, comparable within an allelic series); in assay [19], 9.43 upbm affinity estimate (log intensity, higher = more binding, comparable within an allelic series); in assay [20], 9.21 upbm affinity estimate (log intensity, higher = more binding, comparable within an allelic series); in assay [21], 9.33 upbm affinity estimate (log intensity, higher = more binding, comparable within an allelic series).
On to AGCCCTCC, for which the binding signal in assay [3] is 9.66 upbm affinity estimate (log intensity, higher = more binding, comparable within an allelic series); in [8], 10 upbm affinity estimate (log intensity, higher = more binding, comparable within an allelic series); in assay [5] it was 9.73 upbm affinity estimate (log intensity, higher = more binding, comparable within an allelic series); in [22] it was 9.53 upbm affinity estimate (log intensity, higher = more binding, comparable within an allelic series); in [23], 7.79 upbm affinity estimate (log intensity, higher = more binding, comparable within an allelic series); in assay [6], 9.66 upbm affinity estimate (log intensity, higher = more binding, comparable within an allelic series). Also, the binding signal in assay [11] is 10 upbm affinity estimate (log intensity, higher = more binding, comparable within an allelic series); in assay [24], 9.44 upbm affinity estimate (log intensity, higher = more binding, comparable within an allelic series); in assay [25], 7.83 upbm affinity estimate (log intensity, higher = more binding, comparable within an allelic series); in [26], 7.75 upbm affinity estimate (log intensity, higher = more binding, comparable within an allelic series); in assay [13], 9.65 upbm affinity estimate (log intensity, higher = more binding, comparable within an allelic series); in [27], 7.79 upbm affinity estimate (log intensity, higher = more binding, comparable within an allelic series). Moreover, the binding signal in [28] is 9.49 upbm affinity estimate (log intensity, higher = more binding, comparable within an allelic series); in assay [29] it was 7.76 upbm affinity estimate (log intensity, higher = more binding, comparable within an allelic series).
With CGTCAATA, the binding signal in assay [1] was 10.2 upbm affinity estimate (log intensity, higher = more binding, comparable within an allelic series); in assay [2], 10.9 upbm affinity estimate (log intensity, higher = more binding, comparable within an allelic series).
On to GTTCTTAA, for which the binding signal is 10.3 upbm affinity estimate (log intensity, higher = more binding, comparable within an allelic series) in assay [1]; 11.4 upbm affinity estimate (log intensity, higher = more binding, comparable within an allelic series) in assay [2]; 10.5 upbm affinity estimate (log intensity, higher = more binding, comparable within an allelic series) in [18].
In the case of CAAGCTCG, the binding signal in assay [3] was 9.46 upbm affinity estimate (log intensity, higher = more binding, comparable within an allelic series); in assay [30], 8.21 upbm affinity estimate (log intensity, higher = more binding, comparable within an allelic series); in assay [5] it was 9.49 upbm affinity estimate (log intensity, higher = more binding, comparable within an allelic series); in [6], 9.44 upbm affinity estimate (log intensity, higher = more binding, comparable within an allelic series); in [13], 9.62 upbm affinity estimate (log intensity, higher = more binding, comparable within an allelic series); in assay [31], 8.29 upbm affinity estimate (log intensity, higher = more binding, comparable within an allelic series). Also, the binding signal was 10.3 upbm affinity estimate (log intensity, higher = more binding, comparable within an allelic series) in assay [32] and 10.3 upbm affinity estimate (log intensity, higher = more binding, comparable within an allelic series) in assay [33].
Turning to CTCATCTA, the binding signal in assay [1] is 10.3 upbm affinity estimate (log intensity, higher = more binding, comparable within an allelic series); in [2] it was 11.5 upbm affinity estimate (log intensity, higher = more binding, comparable within an allelic series).
